Laboratory results: PubChem BioAssay (NCATS)
Records with an inconclusive call do not appear. Calls of active or inactive are those of the source. The call rests on the fitted dose curve; in most records, active means well fitted curve in the direction sought with a large enough effect; inconclusive means small, poorly fitted or top-dose-only effect, or another doubt; inactive means no such curve, though single readings can be large or run the other way. Where a SMILES comes first, the peptide text is derived from it. Bridges are numbered along the chain shown (N, C = ends). [ ]: non-standard residue; d: D form. The star is where a group is joined. ξ: configuration not given here. d(aThr) = C[C@@H](O)[C@@H](N)C(=O)O; ξThr(3R) = C[C@@H](O)C(N)C(=O)O; X3 = CC[C@@H](C)CCCCC(=O)*; dDab = NCC[C@@H](N)C(=O)O

Assay: qHTS Assay for Identifying Gametocytocidal Compounds (AID 743244);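 on max response: actives lower the fluorescent signal which means gametocytes are killed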
Conditions: P. falciparum 3D7 stage III-V gametocytes, alamarBlue, 72 h; max response: stronger effect = lower value
Summary of the method: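 Using 20,000 stage III–V 3D7 gametocytes per well, compounds were incubated 72 h under 37 °C/5% CO2. Viability was then assessed by 24 h alamarBlue reduction, measured fluorometrically at 525/598 nm.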
On the % scale 0 is the no-effect control and ±100 the full control effect; potency means the concentration at half of the fitted maximal effect.

Compound	max response	Potency
c1ccc2c(c1)OCC(CN1CCCCC1)O2 (stereo not drawn)	-2.04% (inactive)	–
O=P(O)(O)CP(=O)(O)O	-3.27% (inactive)	–
Oc1ccc(Cl)c2c1CCC2	-5.98% (inactive)	–
C=CC1=C(C(=O)O)N2C(=O)[C@@H](NC(=O)/C(=N/OCC(=O)O)c3csc(N)n3)[C@H]2SC1 (stereo in doubt)	-1.34% (inactive)	–
O=C(/C=C/c1cccc(F)c1)NC1CC1	-1.6% (inactive)	–
O=S(=O)(O)CC(S)CS (stereo not drawn)	3.76% (inactive)	–
CC(=O)Nc1ccc(OC(=O)c2ccccc2O)cc1	-4.48% (inactive)	–
CCCCCCCCCCCCCCCCCC[N+](C)(C)CCC[Si](OC)(OC)OC	-8.48% (inactive)	–
O=C(CCCCCCCCCCCCC1CCCC1)Nc1ccc(S(=O)(=O)c2ccc(NC(=O)CCCCCCCCCCCCC3CCCC3)cc2)cc1	1.73% (inactive)	–
C[C@H](O)CN(C)C	-4.88% (inactive)	–
Cc1cc(=O)c(C(=O)N[C@@H](C(=O)N[C@@H]2C(=O)N3C(C(=O)O)=C(CSc4nnnn4C)CS[C@H]23)c2ccc(O)cc2)c[nH]1	-4.61% (inactive)	–
Cc1cccc(C)c1NC(=O)NC1=CCCN1C	-1.59% (inactive)	–
C=C1CC[C@H](O)CC1=C/C=C1\CCC[C@]2(C)[C@@H]([C@H](C)CCCC(C)(C)O)CC[C@@H]12	-5.02% (inactive)	–
NC(N)=NCC1COc2ccccc2O1 (stereo not drawn)	-11.6% (inactive)	–
O=C(O)[C@H]1CN(C/C=C/P(=O)(O)O)CCN1	12.3% (inactive)	–
C=Cc1ccc(S(=O)(=O)O)cc1	-6.42% (inactive)	–
O=C(O)/C=C/c1ccccc1	0.36% (inactive)	–
CO/N=C(\C(=O)N[C@@H]1C(=O)N2C(C(=O)[O-])=C(C[n+]3ccc(N)n3CCO)CS[C@H]12)c1csc(N)n1	-6.21% (inactive)	–
CNC(=O)[C@H](Cc1c[nH]c2ccccc12)NC(=O)[C@@H](CC(=O)NO)CC(C)C	-3.58% (inactive)	–

Compound	max response	Potency
CC(=O)Oc1cccc(C(=O)O)c1OC(C)=O	10.1% (inactive)	–
CCCCCCCCCCCCCCCC(=O)OC[C@@H](O)[C@H]1OC[C@H](O)[C@H]1O	-10.2% (inactive)	–
CN[C@@H]1[C@@H](O[C@H]2O[C@H](CO)[C@@H](N)[C@H](O)[C@H]2O)O[C@H]2C[C@@H](N)[C@@H](O[C@H]3[C@H](O)[C@@H](O)[C@H](N)C[C@@H]3N)O[C@@H]2[C@@H]1O	4.88% (inactive)	–
CC/C=C\C/C=C\C/C=C\C/C=C\C/C=C\C/C=C\CCC(=O)O	-1.97% (inactive)	–
CC1(C)[C@H]2CC[C@]1(C)[C@H](O)C2	0.139% (inactive)	–
CC(C)[C@H](N)C(=O)OCC(CO)OCn1cnc2c(=O)[nH]c(N)nc21 (stereo partly drawn)	-1.87% (inactive)	–
CC[C@@H](C)CCCCC(=O)N[C@H](CCN)C(=O)N[C@@H](C(=O)N[C@H](CCN)C(=O)N[C@@H]1CCNC(=O)C([C@@H](C)O)NC(=O)[C@@H](CCN)NC(=O)[C@@H](CCN)NC(=O)[C@@H](CC(C)C)NC(=O)[C@@H](Cc2ccccc2)NC(=O)[C@@H](CCN)NC1=O)[C@@H](C)O (stereo partly drawn) (X3-[dDab][d(aThr)][dDab][dDab][dDab][dF][dL][dDab][dDab][ξThr(3R)]; lactam 4-C)	13.9% (inactive)	–
FC(F)(F)C(F)(F)C(F)(F)C(F)(F)C(F)(F)F	-2.45% (inactive)	–
CC1(C)C(\C=C/C=C\C=C/C=C2/N(CCCCS(=O)(=O)O)c3ccc4ccccc4c3C2(C)C)=[N+](CCCCS(=O)(=O)[O-])c2ccc3ccccc3c21	2.8% (inactive)	–
OC1OC[C@@H](O)[C@H](O)[C@@H]1O (stereo partly drawn)	7.58% (inactive)	–
CO[C@H]1O[C@@H]2O[C@@]3(C)CC[C@H]4[C@H](C)CC[C@@H]([C@H]1C)[C@@]24OO3	–	83.3 nM (active)
CCCCCCCCCCCCCC(=O)OCC(COP(=O)([O-])OCC[N+](C)(C)C)OC(=O)CCCCCCCCCCCCC (stereo not drawn)	8.75% (inactive)	–
O=C1c2ccccc2CN2C(=O)c3ccccc3CN12	10.5% (inactive)	–
FC(F)(F)COCC(F)(F)F	3.82% (inactive)	–
CC(C)(Oc1ccc(C2CCCc3ccccc32)cc1)C(=O)O (stereo not drawn)	-6.04% (inactive)	–
H-RKDVY-OH	-13.7% (inactive)	–
CC(=O)N[C@@H]([C@@H](O)[C@H](O)[C@H](O)CO)[C@@H](O)CC(=O)C(=O)O	14.7% (inactive)	–
O=c1[nH]c(=O)n([C@H]2C[C@H](O)[C@@H](CO)O2)cc1/C=C/Br	6.97% (inactive)	–
CC(C)Cc1ccc([C@@H](C)C(=O)NS(C)(=O)=O)cc1	17.9% (inactive)	–
